Compound activity deposited in PubChem by The Scripps Research Institute Molecular Screening Center.
This is a sample that favours compounds with a hit; in the whole collection about 3.5% have one here.
FBW7 activator – human FBW7 E3 ligase activation, primary screen. normalized activity (activation), % at 26.1 µM. Q969H0. AlphaScreen FBW7–phospho-cyclin E peptide binding, activator screen. 0.13% of 650,000 active; in the data active = normalized activity above about 1.9%;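 also: purified mutant Fbw7 with reduced substrate affinity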
Target sequence (Q969H0 whole entry, looked up): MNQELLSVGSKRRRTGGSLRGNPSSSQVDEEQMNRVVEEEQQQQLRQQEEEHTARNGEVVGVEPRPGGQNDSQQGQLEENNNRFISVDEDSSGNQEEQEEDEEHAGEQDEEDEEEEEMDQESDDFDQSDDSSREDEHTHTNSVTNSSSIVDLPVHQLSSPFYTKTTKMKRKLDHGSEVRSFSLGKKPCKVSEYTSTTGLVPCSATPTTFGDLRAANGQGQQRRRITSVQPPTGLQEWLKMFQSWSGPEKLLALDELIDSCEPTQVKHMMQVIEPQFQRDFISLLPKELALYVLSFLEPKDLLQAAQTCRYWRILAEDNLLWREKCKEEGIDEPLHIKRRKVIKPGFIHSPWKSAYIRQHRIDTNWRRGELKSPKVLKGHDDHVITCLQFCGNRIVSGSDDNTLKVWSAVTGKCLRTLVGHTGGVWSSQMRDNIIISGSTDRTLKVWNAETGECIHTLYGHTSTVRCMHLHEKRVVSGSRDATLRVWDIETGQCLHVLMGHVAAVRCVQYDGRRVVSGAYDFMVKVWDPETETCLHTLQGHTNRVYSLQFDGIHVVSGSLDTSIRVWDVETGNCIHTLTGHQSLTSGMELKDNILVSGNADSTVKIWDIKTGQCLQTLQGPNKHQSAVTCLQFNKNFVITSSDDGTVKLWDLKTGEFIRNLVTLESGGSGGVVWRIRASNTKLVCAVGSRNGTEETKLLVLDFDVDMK
GPR151 activ – activates the human receptor GPR151; Q8TDV0; PathHunter beta-arrestin GPR151 cells, luminescence; activation, % at 11.2 µM; 1% of 650,000 active; in the data active = activation above about 4.9%;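 also: 0% = median of compound wells and 100% = cells with positive control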
TEAD-YAP inh – TEAD-YAP interaction inhibition; HEK-TIYL cells, TEAD-Gal4/YAP UAS-luciferase luminescence; inhibition, % at 9.12 µM; 1.4% of 640,000 active; in the data active = inhibition above about 32%;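 also: 0% = median of test compound wells and 100% = reference inhibitor wells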
MITF primary – inhibitors of human MITF; O75030; AlphaScreen MITF homodimerization, bead proximity signal; inhibition, % at 2.6 µM; 0.91% of 650,000 active; in the data active = inhibition above about 50%;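 also: 0% = vehicle wells with protein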
Starred values were filed as active, the others as inactive.

SMILES	FBW7 activator	GPR151 activ	TEAD-YAP inh	MITF primary
CN(CCc1ccccn1)Cc1ccc(C(=O)NCc2ccccc2Cl)c(=O)[nH]1	-0.1	-3.3	-3.8	3.8
Cc1ccc(CN2CC(C(=O)Nc3ncc(C)s3)CC2=O)cc1 (stereo not given)	-0.1	-0.7	44.5*	-6.8
CCCC(=O)NC(c1ccc(O)c(OCC)c1)c1cc([N+](=O)[O-])c2cccnc2c1O (stereo not given)	-0.2	-0.3	14.7	40.7
Cc1nc2sccn2c1C(=O)N1CCN(c2cccc(C(F)(F)F)c2)CC1	0.7	-0.6	57.6*	14.2
CCOc1cc(C2C(C#N)=C(N)Oc3cc4c(cc32)OCO4)cc(Br)c1OC (stereo not given)	0.0	1.2	56.9*	4.7
NC(=O)c1ccc(-c2nc(NCCc3ccc(O)cc3)c3ncn(-c4ccsc4)c3n2)cc1	0.1	-1.0	43.5*	7.7
CC(=O)c1cn(CC(=O)Nc2ccc(C)cc2C)c2ccccc12	0.0	0.2	40.4*	1.7
CCCCOC(=O)c1ccc(NC(=O)COc2ccc(Cl)cc2Cl)cc1	0.1	-0.2	7.6	10.6
CC(C)(C)n1cc(-c2cnc3ccccc3n2)cn1	0.3	-7.6	77.6*	9.3
N=c1sc2c(n1CC(=O)c1ccc(Cl)cc1)CCCC2	0.1	-1.0	36.6*	-15.0
CCOC(=O)C(=O)N1c2cc(C)ccc2-c2c(ssc2=S)C1(C)C	0.0	1.1	8.4	1.1
CCOC(=O)N1CCc2c(sc(NC(=O)c3ccccc3[N+](=O)[O-])c2C#N)C1	-0.1	1.0	53.4*	-10.3
Cc1cccc2cc(-c3nc4ccccc4[nH]3)c(=O)oc12	0.2	0.2	-42.9	12.1
CSc1cccc(CN2CCN3C(=O)[C@H](CO)N(C)C(=O)[C@H]3C2)c1	0.0	0.0	5.7	7.4
Cc1ccc(N2C(=O)c3ccncc3C2=O)cc1	-0.1	1.3	2.0	-7.5
CCOC(=O)N1CCC(NS(=O)(=O)c2ccc3[nH]c4c(c3c2)CCCC4)CC1	0.0	-1.0	57.0*	8.6
COc1cc(C(=O)COC(=O)Cc2ccsc2)cc(OC)c1OC	0.2	0.0	7.9	-7.5
Cc1cc(Nc2ccc(N3CCOCC3)cc2)nc(Nc2cccc(N(C)C)c2)n1	-0.4	-0.6	53.9*	3.0
S=c1n(CN2CCCC2)nc2sc3ccccc3n12	0.1	0.4	2.3	-1.4
CCOc1ccc(Nc2nc(-c3c(C)nc4cc(C)ccn34)cs2)cc1	-0.2	1.7	67.5*	0.3
COc1ccc(CCNc2nc(Nc3cnccn3)nc3c2ncn3C2CCCCC2)cc1	-0.1	-1.3	14.2	-7.7
CC(C)n1cnc2c(NCc3cccnc3)nc(Nc3nccc4ccccc34)nc21	-0.1	0.5	31.9*	6.4
CCOC(=O)C1(CC)NC(c2ccc(O)cc2)C2C(=O)N(CC)C(=O)C21 (stereo not given)	-0.1	-0.3	10.0	13.2
COc1ccc(-c2cc(N3CCN(C/C=C/c4ccccc4)CC3)ncn2)cc1	0.0	0.8	35.3*	-8.9
CC[n+]1ccc(/C=C/c2ccc(N(C)C)cc2)cc1	-0.4	1.5	82.3*	0.7
SMILES	FBW7 activator	GPR151 activ	TEAD-YAP inh	MITF primary
Cc1ccc(C(=O)Oc2ccc(-c3cnc4ccccc4n3)cc2)cc1	0.1	-0.2	10.5	2.4
O=Cc1c(NC(=O)Cc2ccccc2)sc2c1CCCC2	2.0*	-0.7	-12.3	-17.6
CC(C)n1cnc2c(NCCO)nc(-c3cccc(N)c3)nc21	0.1	4.2	-4.7	11.5
Cc1cc(C)c(C#N)c(SCc2nc3ccccc3[nH]2)n1	0.2	-0.3	-54.1	-2.2
COC(=O)c1nn(-c2ccc(-c3ccccc3)cc2)cc1O	0.1	-6.5	81.1*	15.1
CC(=O)c1c(C)oc2ccc(N(C(C)=O)S(=O)(=O)c3cccc4cccnc34)cc12	0.0	0.7	52.4*	6.2
COc1cc(-c2cnc3ccc(NCc4cccs4)nn23)cc(OC)c1OC	-0.1	1.0	-10.4	-2.1
COc1cc(C2C(C#N)=C(N)Oc3c2ccc2ccccc32)cc(Br)c1O (stereo not given)	0.0	-1.3	63.8*	10.2
C=CCc1cccc(Cl)c1OCCN1CCOCC1	0.3	-1.1	-1.6	-21.8
CCn1c(CN2CCN(c3ccccc3)CC2)nc2c1c(=O)n(C)c(=O)n2C	-0.2	2.1	45.5*	0.4
Cn1c(SCc2nc(-c3cccs3)no2)nnc1-c1ccco1	0.1	2.1	4.4	9.2
COc1ccc(CC(=O)N2CC(=O)Nc3ccccc32)cc1OC	0.0	0.1	24.8	7.5
O=C(NCCO)c1cccc(-c2cnc3c(Nc4ccc(F)c(Cl)c4)nccn23)c1	-0.3	-3.9	73.8*	9.8
C=CCc1cccc(C)c1OCCCN1CCN(C)CC1	0.1	-1.7	0.2	43.1
COc1cccc(/C=C2\SC(N3CCCC3)=NC2=O)c1OC	0.0	0.3	8.3	5.8
Cc1ccc(-c2nc(CSCC(=O)N3CCN(C(=O)c4ccco4)CC3)c(C)o2)cc1	-0.1	-0.2	-9.1	0.9
O=C1c2ccc([N+](=O)[O-])cc2C(=O)N1c1ccc(I)cc1	2.2*	-1.2	3.9	6.7
CC(C)(C)C(=O)NC1CCN(C(=S)Nc2ccccc2Cl)CC1	-0.1	-0.9	2.7	-4.3
CCC(=O)N1CCc2cc(-c3nc(N)sc3C)ccc21	0.0	-2.0	10.2	14.1
COc1ccnc(N2CCC(Oc3ccc(-c4ccc(N(C)C)nc4)cc3)CC2)n1	-0.4	0.8	60.7*	-0.4
N=c1sc2c(n1CC(=O)c1ccccc1)CCCC2	0.2	-11.0	91.0*	-9.9
CCCCCCc1cnc(-c2ccc(Br)cc2)nc1	-0.1	-2.1	-8.3	8.1
O=c1nc(SCc2cccc3ccccc23)c2c(n1CCCO)CCCC2	-0.5	-0.2	0.5	-11.2
Cc1cccc(C(=O)N[C@H](C(=O)Nc2nc3ccccc3[nH]2)C(C)C)c1	0.0	-0.1	65.8*	-10.6
Cn1ncc(-c2ccnc(Nc3ccc(-n4cnc(N5CCOCC5)n4)cc3)c2)c1NC(=O)Cc1ccccc1	-0.6	1.1	42.1*	-2.5
SMILES	FBW7 activator	GPR151 activ	TEAD-YAP inh	MITF primary
CCC1(O)CC2CN(CCc3c([nH]c4ccccc34)[C@@](C(=O)OC)(c3cc4c(cc3OC)N(C)C3[C@]45CCN4CC=C[C@@](CC)([C@@H](OC(C)=O)[C@]3(O)C(=O)OC)[C@H]45)C2)C1 (stereo not given in full)	-0.1	-0.5	69.5*	10.1
COc1ccc(C(=O)NC2=C(C#N)CCC2)cc1OC	0.1	1.0	-2.0	20.7
CCN(CC)c1ccc(C(NC(=O)C(C)C)c2ccc3cccnc3c2O)cc1 (stereo not given)	-1.0	-1.3	73.5*	19.8
Cc1ccc2nc(-c3ccc(Br)c(N)c3)oc2c1	0.8	-2.2	70.2*	19.6
c1ccc(CNc2ccc3ncc(-c4ccco4)n3n2)nc1	-1.1	0.4	52.6*	-11.2
COc1ccccc1-c1ccc(N(C)CC(OC)OC)nc1	-0.4	1.0	-8.1	8.0
C=CCN(c1ccc(C(=O)Nc2cccc(OC)c2)cc1)S(C)(=O)=O	-0.1	-1.5	-3.3	-2.1
O=C(NC1CC1)c1ccc2nc(-c3ccco3)c(-c3ccco3)nc2c1	-1.2	0.3	8.6	70.8*
